Assay outcomes (PubChem)
NPC1 promoter act = NPC1 promoter activation; Huh7 NPC1 promoter luciferase reporter, 24 h; AID 485313; 2.4% of 320,000 active; Potency, µM (doses to about 9.22 µM), for inactives: at the top dose activation, hits mostly activators; further: % of control where 0% means no effect; nearly all actives have a fitted effect of over 60% in size
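Quantitative HTS used a cell-based reporter: Huh7 cells stably bearing the NPC1 promoter upstream of luciferase were treated with compounds for 24 h, and promoter activation was read as luminescence.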
Rab9 prom act = activates the Rab9 promoter; Huh7 Rab9 promoter-luciferase reporter, luminescence, 24 h; Potency, µM (titrated, usually from 9.22 µM), for inactives: at the top dose activation, negative = inhibition, hits mostly activators; 2.8% of 320,000 active; further: % of control where 0% means no effect; nearly all actives have a fitted effect of over 60% in size
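Steps: seed 1500 Huh7 Rab9-luc cells per well, rest 2 h at 37 °C; add compound in DMSO; incubate 24 h; add luciferase reagent, 10 min ambient; read luminescence.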
p53 reactivation = restores transcriptional activity of mutant p53 | AID 504706 | H1299 p53-A138V BP100-luciferase reporter, luminescence, 24 h | 0.063% of 320,000 active | Potency, µM (titrated, usually from 92.2 µM), without a hit: at the top dose activity change, positive = activation, most hits filed as activators; further: % of control where 0% means no effect; nearly all actives have a fitted effect of over 45% in size
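H1299 (p53-null), stable ts p53-A138V + BP100-Luc; 1000 cells/well, Opti-MEM/10% FBS; cpd 4 pt, 1:5; 24 h, 37 deg C, 5% CO2; detection reagent 10 min RT; luminescence.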
FLuc modulator = counter-screen for miR-21 project: firefly luciferase inhibitors or activators | AID 588342 | purified FLuc, Km substrates, luminescence inhibition | 6.9% of 360,000 active | P08659 | Potency, µM (highest dose often 57.5 µM), without a hit: at the highest dose activity change, negative = inhibition, usual class: inhibitors;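 further: plate controls were vehicle for no effect and reference inhibitor for full effect; nearly all actives have a fitted effect of over 55% in size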
Target sequence (P08659 whole entry, looked up): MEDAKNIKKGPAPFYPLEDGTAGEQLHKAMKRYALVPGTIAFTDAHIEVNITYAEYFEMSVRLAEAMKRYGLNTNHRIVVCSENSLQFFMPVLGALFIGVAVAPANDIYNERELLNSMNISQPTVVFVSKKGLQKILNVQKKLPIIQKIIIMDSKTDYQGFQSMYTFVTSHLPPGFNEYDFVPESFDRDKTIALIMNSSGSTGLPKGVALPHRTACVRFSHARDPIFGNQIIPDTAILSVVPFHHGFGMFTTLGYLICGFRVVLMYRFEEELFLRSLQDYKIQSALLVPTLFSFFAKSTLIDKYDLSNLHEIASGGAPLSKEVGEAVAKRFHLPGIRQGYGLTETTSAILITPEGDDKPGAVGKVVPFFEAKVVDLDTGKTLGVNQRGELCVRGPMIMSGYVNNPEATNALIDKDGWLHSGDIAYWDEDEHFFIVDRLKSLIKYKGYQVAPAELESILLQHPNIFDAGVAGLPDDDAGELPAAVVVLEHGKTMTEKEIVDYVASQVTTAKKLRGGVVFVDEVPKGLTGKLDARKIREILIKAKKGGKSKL
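Biochemical qHTS of compounds, final roughly 60 µM downward over six points, against 10 nM purified firefly luciferase using Km concentrations of substrates (10 uM D-luciferin, 10 uM ATP) in Tris acetate pH 7.5 buffer; luminescence output.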
ELG1 genotox = genotoxicity induction in ELG1-luciferase HEK293T cells; Potency, µM (series often up to 46 µM), without a hit: top-dose activity change, positive = activation, usual class: activators; 1.3% of 330,000 active; HEK293T ELG1-luciferase reporter, luminescence, 16 h; further: % of control where 0% means no effect; nearly all actives have a fitted effect of over 60% in size
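HEK293T cells expressing luciferase-tagged ELG1 were treated with compound or DMSO for 16 hr at 37°C. Luciferase activity was then read after 30 min with ONE-Glo at room temperature; rising signal flags genetic stress.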
SMN2 splice up = SMN2 splice variant enhancement; HEK293 SMN2-luciferase splicing reporter, luminescence, 30-36 h; Potency, µM (doses to about 46.1 µM), for the others: at the highest dose activity change, positive = activation, usual class: activators; 2.8% of 210,000 active; further: % of control where 0% means no effect; nearly all actives have a fitted effect of over 55% in size
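HEK293 cells carry an SMN2 […]–luciferase reporter in which exon 7 inclusion puts luciferase in frame. Cells were plated 10-12 h before compound addition, then incubated 30-36 h at 37C. ONE-Glo luminescence was read; sodium butyrate at 4.5 mM final served as control.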
Starred values were filed as active, the others as inactive; u = inconclusive; x = no result shown; [ ] = remark or other dose. Rows were chosen to be rich in hits. Some 7.4% of all compounds tested hit in one or more screens of this group. The call rests on the fitted dose curve; in most records, active means well fitted curve in the direction sought with a large enough effect; inconclusive means small, poorly fitted or top-dose-only effect, or another doubt; inactive means no such curve, though single readings can be large; an effect the other way counts as inactive or inconclusive. Potency means the concentration at half of the fitted maximal effect.

SMILES	NPC1 promoter act	Rab9 prom act	p53 reactivation	FLuc modulator	ELG1 genotox	SMN2 splice up
O=CN1CCN(S(=O)(=O)c2ccc(S(=O)(=O)NC3CCCCC3)cc2)CC1	-2%	0%	0%	2%	0%	x
Cn1cc(C(=O)Nc2ccccn2)c(=O)c2ccccc21	u	u	16%	15µM*	u	x
COc1ccc(C(=O)Nc2nnc(-c3ccccc3)s2)cc1	0.79µM*	1.3µM*	u	-12%	18µM*	x
c1ccc2c(c1)[nH]c1c(N3CCOCC3)ncnc12	1%	1%	-9%	0%	-5%	-46%
Clc1ccc(C2=Nn3c(nnc3-c3n[nH]c4c3CCC4)SC2)cc1Cl	-9%	-5%	-10%	0%	u	10µM*
CCOc1ccc(S(=O)(=O)NCC(=O)NC2CCCCC2)cc1	1%	-4%	13%	2%	-4%	x
CCN1CCN(c2ccc(NC(=O)c3ccc4c(c3)OCO4)cc2)CC1	u	u	u	17µM*	9.2µM*	16µM*
C=Cc1cccc(C)c1	x	x	x	x	x	-3%
COc1ccc(CN2C(=O)c3ccccc3C2=O)cc1	3%	5%	x	8%	4%	x
CSc1nnc2c3ccccc3n(Cc3ccccc3)c2n1	1%	-6%	-1%	2%	1%	-7%
COc1ccc(COc2ccc3c(C)cc(=O)oc3c2)cc1	2.2µM*	u	x	5.4µM*	9.2µM*	x
Cc1cc(Nc2ccccc2)n(-c2ccccc2)n1	-6%	-1%	-1%	1%	13%	3%
COc1ccccc1C(=O)Nc1ccc(N2CCN(C(C)=O)CC2)cc1	0%	2%	-2%	u	2%	-11%
COC(=O)c1ccc(NC(=O)CC2C(=O)N(c3cccc(F)c3)C(=O)N2CC(C)C)cc1 (stereo not given)	x	x	x	0%	x	-6%
CCc1ccc(/C=C2/SC(=S)N(CCC(=O)Nc3cccc(C(=O)O)c3)C2=O)cc1	u	25%	-9%	2.1µM*	u	x
CSc1nc(-c2ccc(Cl)cc2)nn1S(=O)(=O)c1ccccc1	u	u	u	13µM*	18%	13µM*
CC1(C)N=C(SCc2ccc(F)cc2)c2ccccc2N1	x	x	x	3%	x	x
Cc1cnc(-c2nnc(N(C)C(=O)C3CCCO3)s2)cn1 (stereo not given)	20%	28%	16%	-13%	13%	-13%
CCOC(=O)Cc1csc(NC(=O)Nc2ccc(OC(F)(F)F)cc2)n1	-1%	-13%	2%	2.4µM*	-7%	x
O=C(O)CCC(=O)c1ccc(-c2ccccc2)cc1	25%	u	5%	8.5µM*	9%	29%
COc1ccc(-n2nc(C(=O)NCC3CCCO3)c3ccccc3c2=O)cc1 (stereo not given)	1%	-1%	6%	2%	0%	x
Fc1ccccc1N1CCN(c2ncnc3onc(-c4ccc(Cl)cc4)c23)CC1	x	x	x	-6%	x	6%
O=C(Nc1cnc2sccn2c1=O)c1ccccc1Cl	1.6µM*	u	16%	15µM*	18µM*	23%
CC(=O)c1ccc(S(=O)(=O)Nc2cccc(-c3ccc(N4CCCC4)nn3)c2)cc1	x	x	x	9.5µM*	x	x
COc1ccccc1NC(=O)c1cnc(SCC(=O)NCCc2ccccc2)n(C)c1=O	-1%	17%	6%	-9%	0%	x
SMILES	NPC1 promoter act	Rab9 prom act	p53 reactivation	FLuc modulator	ELG1 genotox	SMN2 splice up
Cc1cccc(NC(=O)Nc2cnccn2)c1C	1%	13%	-8%	-11%	-2%	x
CC(=O)CSc1ncnc2c1cnn2-c1ccccc1	1.3µM*	1.1µM*	0%	7.6µM*	u	11µM*
COc1ccccc1C(=O)N1CCN(Cc2cc(=O)oc3cc(C)ccc23)CC1	x	x	x	1%	x	-4%
COC(=O)CSc1nc2ccccc2o1	0%	-2%	7%	u	-1%	-9%
CC(C)C(NS(=O)(=O)c1cccc(C(F)(F)F)c1)C(=O)N1CCc2ccccc2C1 (stereo not given)	-1%	0%	-8%	1%	-8%	x
Cc1cc(/C=N/NC(=O)c2ccsc2)c(C)n1-c1cnccn1	18%	u	-10%	19µM*	u	24%
O=C(Nc1cc2ccc(O)cc2oc1=O)c1ccccc1	x	x	x	5.4µM*	x	x
CCOC(=O)c1ccc(NC(=O)Cn2nnc3ccccc32)cc1	3.5µM*	2.8µM*	u	11µM*	u	-4%
Cc1ccc(-c2nc3ccccc3o2)cc1NC(=O)c1ccc2c(c1)OCO2	u	-4%	46%	u	7.3µM*	x
COc1ccccc1-n1cnc2cc(NCc3ccco3)ccc21	-3%	5%	u	19µM*	u	7%
Cn1cccc1/C=C1\SC(=O)N(c2ccc(O)cc2)C1=O	u	u	16%	u	u	13µM*
Nc1cccc(Oc2ccc3c(c2)C(=O)N(CC2CCCO2)C3=O)c1 (stereo not given)	1.6µM*	1µM*	12%	24µM*	15%	x
CCOC(=O)c1ccc(NC(=O)CCn2nnc3ccccc32)cc1	-1%	3%	12%	0%	6%	10%
CCc1ccc(NC(=O)/C(C#N)=C/c2cn(CC(=O)O)c3ccccc23)cc1	0%	2%	2%	u	0%	4%
CCCn1c(C)cc(/C=C(\C#N)C(=O)OCC(=O)Nc2cccc(S(N)(=O)=O)c2)c1C	14%	25%	u	3.8µM*	5%	x
N/C(=N\OC(=O)c1cccc(Cl)c1)c1cccnc1	17%	11%	u	6.7µM*	10µM*	11%
CCCCc1nc2c(c3c1C[C@H](C)OC3)CN(C(=O)c1cccnc1)CC2	x	x	x	x	x	-6%[9.22 µM]
COc1ccc(C(=O)CSc2ccc(-c3ccco3)nn2)cc1	0%	-3%	-1%	u	1%	11%
CC1=CC(C)=Nc2ccccc2N1	-1%	-1%	12%	17µM*	16µM*	-6%
CC(C)CN1C(=O)c2ccc(C(=O)Nc3ccc(O)cc3C(=O)O)cc2C1=O	-3%	12%	4%	6µM*	-2%	x
O=C(Nc1cccc(F)c1)c1ccc2c(c1)OCCO2	u	3.2µM*	u	4.8µM*	u	x
COc1cc(OC)c(NC(=O)Cn2c(=O)cc(C(F)(F)F)c3c(C)nn(C)c32)cc1Cl	x	x	x	0%	x	x
